Bioassay records deposited in PubChem BioAssay by several laboratories.
A selection: hits, their analogues and other compounds. The true share with any hit is near 27%.
PTK2B oligo ant: antagonists of Pyk2 self-association, primary screen, Q293 cells, FERM NanoBiT luminescence, HTS; Protein-tyrosine kinase 2-beta (Homo sapiens), Q14289; stronger effect = lower value; z-score (the deposit names both 25 µM and 10 µM); actives 0.83% (n = 99,000); AID 1347419, 2020;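 active means Z-score of -3 or lower, scaled per plate to the spread of control and sample wells; inactive means z-score above -3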;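 further: negative z-score means lost luminescence so less FERM oligomerization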
Target sequence (Q14289 whole entry, looked up): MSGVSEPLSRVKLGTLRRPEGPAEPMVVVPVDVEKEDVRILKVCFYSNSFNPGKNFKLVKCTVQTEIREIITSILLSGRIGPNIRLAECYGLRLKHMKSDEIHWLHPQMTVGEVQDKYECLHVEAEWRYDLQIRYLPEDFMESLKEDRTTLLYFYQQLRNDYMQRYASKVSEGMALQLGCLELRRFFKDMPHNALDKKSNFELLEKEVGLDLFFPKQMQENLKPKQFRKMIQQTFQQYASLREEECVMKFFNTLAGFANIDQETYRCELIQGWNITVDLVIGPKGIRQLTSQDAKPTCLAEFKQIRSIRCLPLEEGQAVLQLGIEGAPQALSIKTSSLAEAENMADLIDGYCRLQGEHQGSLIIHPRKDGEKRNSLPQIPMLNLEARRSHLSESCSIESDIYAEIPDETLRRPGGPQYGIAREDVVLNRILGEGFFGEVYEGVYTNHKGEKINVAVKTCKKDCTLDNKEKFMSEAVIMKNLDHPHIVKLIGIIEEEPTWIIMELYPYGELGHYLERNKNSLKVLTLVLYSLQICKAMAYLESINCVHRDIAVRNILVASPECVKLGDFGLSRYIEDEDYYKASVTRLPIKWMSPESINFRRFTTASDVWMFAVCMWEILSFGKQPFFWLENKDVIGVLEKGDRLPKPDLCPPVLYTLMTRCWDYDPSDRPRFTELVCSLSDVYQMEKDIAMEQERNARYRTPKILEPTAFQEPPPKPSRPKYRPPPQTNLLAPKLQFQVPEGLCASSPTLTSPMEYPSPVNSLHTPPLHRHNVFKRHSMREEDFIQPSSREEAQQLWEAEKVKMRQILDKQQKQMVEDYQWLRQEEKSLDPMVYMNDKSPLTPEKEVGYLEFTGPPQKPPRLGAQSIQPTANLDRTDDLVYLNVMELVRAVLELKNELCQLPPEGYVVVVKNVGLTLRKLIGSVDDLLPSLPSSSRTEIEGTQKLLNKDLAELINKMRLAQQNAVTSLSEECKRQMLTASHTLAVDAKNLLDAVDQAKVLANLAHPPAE
CYP2C19 inhib: blockers of cytochrome P450 2C19 activity – biochemical, luminescence, ADME assay, primary screen; P33261; CYP2C19 Supersomes, luciferin-H EGE luminescence, 30 min; inhibition, % at 5 µM; actives 21% (n = 96,000);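 active means CYP2C19 inhibition above a set limit at 5 µM in the primary screen, cut at about 50% in these data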;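 further: plate controls were negative control wells for no effect and 2.5 mM tranylcypromine positive control for full effect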
Cav32 inh: Cav3.2 calcium influx blockers – cell-based, Fluo-4 calcium fluorescence, FDSS, MLSMR library, primary screen; Voltage-dependent T-type calcium channel subunit alpha-1H (Homo sapiens), O95180; Cav3.2-expressing cells; stronger effect = lower value; B-score at 10 µM; actives 4% (n = 100,000);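 active means single-dose well whose peak fluorescence ratio is a statistical outlier from its plate by either plate-standardised score or position-corrected B-score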
CYP2C9 activ: human CYP2C9 activators, primary screen, biochemical, luminescence; Cytochrome P450 2C9 (Homo sapiens), P11712; recombinant CYP2C9, luciferin-H conversion; stronger effect = higher value; factor 1 = untreated enzyme, 0 = blocked; activation factor at 5 µM; actives 1.4% (n = 96,000); AID 1024, 2008;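 active means activation factor of 2 or more for CYP2C9 at a 5 µM dose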;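 further: 0 = sulfaphenazole-blocked wells and 1 = vehicle-only wells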
CYP2C19 act: human CYP2C19 activators, primary screen, biochemical, luminescence; activation factor at 5 µM; 96,000 tested, under 10 active; recombinant CYP2C19, luciferin-H EGE luminescence; stronger effect = higher value; 0 = fully inhibited enzyme, 1 = untreated enzyme; Cytochrome P450 2C19 (Homo sapiens), P33261; AID 1025, 2008;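 active means activation factor of at least 2 at 5 µM in the primary screen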;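 further: 0 = wells with 2.5 mM tranylcypromine and 1 = vehicle-only wells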
CYP2C9 inh: blockers of cytochrome P450 2C9 activity – biochemical, luminescence, ADME assay, primary screen | P11712 | CYP2C9 Supersomes, luciferin-H conversion | inhibition, % at 5 µM | actives 20% (n = 96,000);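 active means blocking of liver enzyme CYP2C9 beyond about 50% at 5 µM, limit read from the data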
* marks the source's active call; other numbers are inactive results; . = no result given.

SMILES	PTK2B oligo ant	CYP2C19 inhib	Cav32 inh	CYP2C9 activ	CYP2C19 act	CYP2C9 inh
Cc1noc(C)c1CSc1nnc2ccccn12	1.44	21.6	1.63	0.9	0.8	10.0
COc1cccc(NC(=O)Cc2c(C(=O)O)[nH]c3ccccc23)c1	-0.07	14.5	0.0718	0.9	0.9	13.5
CCN(CC)c1cc(Oc2ccccc2)ncn1	0.68	80.0*	0.878	0.7	0.2	31.2
O=C(OCc1nc2ccc(Cl)cc2n1CCO)c1ccc2c(c1)OCO2	-0.92	17.4	-1.56	0.6	0.8	42.6
O=C(CN(CC1CCCO1)C(=O)CNS(=O)(=O)c1ccc(Cl)cc1)NCC1CCCO1 (centres undefined)	0.54	.	-0.046	.	.	.
CCN(CC)S(=O)(=O)c1ccc(NC(=O)C2COc3ccccc3O2)cc1 (centres undefined)	0.17	22.6	-2.25	0.3	0.8	72.1*
N#Cc1cccc(NC(=O)CN2NS(=O)(=O)c3ccccc3C2=O)c1	0.34	10.4	0.0782	0.8	0.9	17.0
CCOc1ccc(C(CCc2ccccc2)NC(=O)c2ccccc2)cc1OCC (centres undefined)	-1.56	75.8*	-5.13*	0.3	0.2	67.7*
O=C(CCN1C(=O)C2C3C=CC(C3)C2C1=O)N1CCN(c2ccc(F)cc2)CC1 (centres undefined)	0.13	-7.0	.	1.1	1.1	-8.8
O=c1nc(-c2ccccc2)cc(C(F)(F)F)[nH]1	0.26	12.9	0.0231	0.5	0.9	51.4*
c1ccc(CNc2ncnc3c2cnn3Cc2ccccc2)cc1	-1.31	.	-3.07	.	.	.
NC1=NC(c2cn(-c3ccccc3)nc2-c2cccs2)n2c(nc3ccccc32)N1 (centres undefined)	0	-15.9	.	1	1.2	-2.7
Clc1ccccc1Cn1nnc2c(Nc3ccccc3)ncnc21	-2.17	8.3	-0.258	1.2	0.9	-21.7
N#CCCn1c(SCC(=O)NCCc2ccc(F)cc2)nc2ccccc21	-0.37	82.5*	0.287	0.5	0.2	46.8
COc1ccc(CN2CC(C(=O)NCc3ccccn3)CC2=O)cc1 (centres undefined)	0.53	-4.5	1.25	1	1	-4.4
COc1ccc(NC(=O)CSc2nnc(Cc3cccn3C)n2-c2ccc(F)cc2)cc1	.	15.5	-2.89	0.7	0.8	34.0
CCOC(=O)C1=C(C)N(CCCC(=O)O)C(=O)NC1c1ccc([N+](=O)[O-])cc1 (centres undefined)	.	.	0.352	.	.	.
O=C(O)CCC(=O)c1c[nH]c2ccccc12	2.35	3.5	0.0208	1.1	1	-6.6
Cc1cc(C(=O)CN2C(=O)NC(c3ccccc3)(c3ccccc3)C2=O)c(C)n1Cc1ccco1	0.29	15.9	-8.6*	0.4	0.8	62.2*
CC(NC(=O)Nc1cccc([N+](=O)[O-])c1)(C(F)(F)F)C(F)(F)F	0.22	19.6	-4.85*	0.8	0.8	20.4
CN(C)c1nc(SCCOC(=O)c2ccccc2)nc(N(C)C)n1	0.5	98.7*	-1.85	0.4	0	61.7*
COc1ccc(S(=O)(=O)c2ccc(OC)cc2)cc1	-1.62	99.1*	-0.368	1.3	0	-33.6
Cc1noc(C)c1C(=O)OCC(=O)NC1CC1	-0.06	5.4	0.793	0.9	0.9	7.7
O=C(Nc1ccccc1NC(=O)c1ccco1)c1ccco1	-0.13	1.6	-0.728	1	1	0.7
COc1ccc(N2CSC3=C(C#N)C(c4cc(OC)c(OC)cc4OC)CC(=O)N3C2)c(OC)c1 (centres undefined)	.	9.0	1.41	0.7	0.9	33.6
SMILES	PTK2B oligo ant	CYP2C19 inhib	Cav32 inh	CYP2C9 activ	CYP2C19 act	CYP2C9 inh
COc1cccc(S(=O)(=O)NCc2ccc(C(=O)NCc3ccco3)cc2)c1	1.83	12.7	-0.373	1	0.9	0.8
COc1ccc(OC)c(CN2CCCC(CO)C2)c1 (centres undefined)	-0.16	-9.8	0.0746	1.1	1.1	-8.4
CN(c1ccccc1C(=O)N1CCc2ccccc2C1)S(C)(=O)=O	-0.3	93.2*	-0.222	0.2	0.1	83.5*
COCC(=O)N(CCc1ccc(OC)cc1)Cc1nc2ccccc2c(=O)[nH]1	0.29	47.3	-0.0639	0.8	0.5	21.7
O=C(Nc1ccccc1)Nc1ccccc1C(=O)NCc1ccccc1	-1.57	17.8	-0.245	0.5	0.8	50.5*
CCOc1cc(CNCCCN2CCOCC2)cc(Br)c1OCC(=O)Nc1cccc(C(F)(F)F)c1	0	11.6	1.53	0.9	0.9	8.7
COc1ccc(-n2sc3c(c2=S)-c2cc(OC)ccc2NC3(C)C)cc1	-1.21	49.0	-0.518	0.2	0.5	81.6*
CC(C)c1nc(N2CCN(C(=O)c3ccco3)CC2)c2c3c(sc2n1)CCCC3	-0.78	38.1	-2.28	0.4	0.6	58.5*
CC(C)C[C@H](N)c1cn([C@@H](CCCCN)C(=O)N2CCNCC2)nn1	.	.	0.212	.	.	.
CCOc1ccc(-n2c(SCC(=O)Nc3cc(C)on3)nnc2-c2c[nH]c3ccccc23)cc1	-2.4	14.3	0.0225	0.6	0.9	39.9
CCOCCCNCc1ccc(OC)c(OC)c1	0.27	8.5	1.63	0.4	0.9	60.8*
COC(=O)C1=C(C)N=C2SC(C#N)=C(N)N2C1c1ccc(OCc2ccccc2)cc1 (centres undefined)	-2.8	32.5	-5.06	0.3	0.7	69.4*
CCN(CC)CCn1c(NCc2nc3ccccc3n2Cc2ccccc2)nc2ccccc21	-0.24	19.2	-4.24*	0.1	0.8	85.7*
O=c1[nH]c(/C(=N\O)c2ccccc2)no1	-0.33	23.3	0.0359	0.9	0.8	7.8
Cc1c(C(=O)NCc2ccco2)sc2nc(-c3ccccc3)cn12	.	28.7	0.517	0.6	0.7	40.3
CCOn1c(=O)c(-c2cccs2)[n+]([O-])c2ccccc21	-0.83	57.5*	-1.16	0.5	0.4	52.8*
COc1ccc(-n2cnnc2SCC(=O)c2cc(C)n(Cc3cccs3)c2C)cc1	1.38	99.0*	-5.42*	0.2	0	76.5*
OC1(c2ccc(F)cc2)CCN(Cc2nnnn2Cc2cccs2)CC1	-1.19	75.0*	-0.456	0.4	0.3	59.7*
COC(=O)c1cc2ccsc2n1Cc1nc(-c2ccc(Cl)cc2)oc1C	.	54.8*	-1.34	0.1	0.5	89.1*
O=C(Nc1nc(-c2ccccc2)c(C(=O)c2ccccc2)s1)c1ccc(S(=O)(=O)N2CCCC2)cc1	-1.92	.	.	.	.	.
